For 93 compounds, inhibition results are on record in PubChem BioAssay AID504690 (Sanford-Burnham Center for Chemical Genomics, 2011).

Structures are written as SMILES. About 2,700 (0.77%) of roughly 350,000 compounds were called active.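 How the source made its calls: active means inhibition reaching at least a set limit at 20 µM in the primary screen (cut at about 59% in these data); inactive means the rest.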 What follows is part of a selection rich in actives, with near analogues and random picks from the rest.

This experiment relates to glucose-6-phosphate dehydrogenase-6-phosphogluconolactonase (Plasmodium falciparum 3D7). As to the kind of experiment: PfG6PD enzyme inhibitors, primary screen, biochemical, fluorescence intensity, uHTS (AID 504690).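 Further: 0% = DMSO wells with substrate and 100% = DMSO wells lacking glucose-6-phosphate.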 The settings on record: PfGluPho enzyme, NADPH resazurin-diaphorase fluorescence; at 20 µM; hits give high values.
In general, inhibition refers to the change of the read-out against control, counted positive when it falls. Turning to `COC(=O)CCCC1=CC2=CC(=O)C(C)(OC(=O)c3cccs3)C(=O)C2=CN1c1cccc(C#N)c1` (stereo not drawn), the inhibition is 31.5% (inactive).
For `CCOC(=O)c1ccccc1CN1C(=O)c2ccccc2S1(=O)=O` the value was -6.44% (inactive).
The result for `CC(C)(C)c1ccc(C(=O)N2CCN(CCNC(=O)C(=O)Nc3ccc(F)cc3)CC2)cc1` reads 0.45% (inactive); that for `Cc1ccc(C(O)P(=O)(OC(C)C)c2ccc(N(C)C)cc2)cc1` (stereo not drawn), -15% (inactive); that for `O=C(Nc1nnc(S(=O)(=O)N2CCOCC2)s1)c1cccc(Br)c1`, 103% (active).
The result for `CC1CCCN(S(=O)(=O)c2ccc(N(C(=O)c3cnccn3)C(C(=O)NC3CCCCC3)c3cccs3)cc2)C1` (stereo not drawn) reads 13.2% (inactive); that for `CSc1ccc(CCNC(=O)C2CCN(c3nnc(-n4cccc4)s3)CC2)cc1`, -2.74% (inactive); that for `Cc1ccc(Nc2nc(CSc3nnnn3-c3ccccc3)cc(=O)[nH]2)cc1`, 2.74% (inactive).
`COc1ccc(-c2nnc(-c3ccc4ccccc4c3)o2)cc1`: the inhibition was 15.1% (inactive).
The result for `CC(C)C(=O)Nc1ccc2c3c(cccc13)CC2` reads -13.6% (inactive); that for `CCc1c(C)[nH]c(=S)c(C#N)c1C`, 60.6% (active).
The result for `COc1cccc(NC(=O)Nc2ccc(F)cc2)c1` reads 30.6% (inactive); that for `O=[N+]([O-])c1ccc(C=Nc2ccc(Cl)cc2Cl)s1`, 76.4% (active); that for `O=C(CN1CCN(c2ccc(F)cc2)CC1)Nc1cccc(C(F)(F)F)c1`, 12.7% (inactive).
For `CCOC(=O)C1(CCOc2ccccc2)CCN(C(=O)c2cncs2)CC1` the value was -8.03% (inactive); for `O=C(N/N=C/c1ccccn1)C12CC3CC(CC(C3)C1)C2`, -7.42% (inactive).
For the compound `CCc1ccc(-n2c(=S)sc3c(=O)n(-c4ccccc4OC)c(=S)[nH]c32)cc1`, the inhibition was 55.6% (inactive).
Take `CC1CCN(c2nc3c(c(=O)[nH]c(=O)n3C)n2CCCc2ccccc2)CC1`: the inhibition was 12.8% (inactive).
On to `CC(C)(C)c1cc(=O)n2c(nc3ccccc32)[nH]1`, for which the inhibition is 12.8% (inactive).
The result for `COc1ccccc1CCCNC(=O)C1CCC(=O)N(CCN2CCOCC2)C1` (stereo not drawn) reads -4.18% (inactive).
The result for `Cc1ccc(-n2nc(-c3ccco3)cc2C(=O)NCc2cccnc2)cc1` reads 38.2% (inactive); that for `CN(Cc1ccccc1)S(=O)(=O)c1nnc(NC(=O)c2ccccc2F)s1`, 27.5% (inactive).
For `CN(C)c1cccc(C(=O)N2CCC(n3nccc3NC(=O)C3CCOC3)CC2)c1` (stereo not drawn) the value was 3.81% (inactive); for `Cc1c(-c2ccccc2)n[nH]c1C(=O)N=Nc1c(O)[nH]c2ccccc12`, 88.8% (active).
Consider `Cc1oc(C)c(C(=O)NCCCC(=O)O)c1C(=O)NCCCC(=O)O`, for which the inhibition is 2.34% (inactive).
For `O=C(OCC(=O)N1CCCCC1)c1ccc(OC(F)(F)F)cc1` the value was -6.53% (inactive).
In the case of `O=C1Nc2cc(C(=O)N3CCC(N4CCCCC4)CC3)ccc2S/C1=C\c1ccccc1`, the inhibition is -9.66% (inactive).
For `N#Cc1cnn2cc(CCN3CCOCC3)c(-c3ccc(F)cc3)nc12` the value was -4.2% (inactive).
The result for `S=c1[nH]nc(-c2cc(-c3ccccc3)n[nH]2)n1/N=C/c1c2ccccc2cc2ccccc12` reads 59.1% (active); that for `O=C(CCN1C(=O)COc2ccccc21)NCCCN1CCN(c2ccc(F)cc2)CC1`, -3.8% (inactive).
The result for `COc1ccc(N2CCN(S(=O)(=O)c3cc(Br)cnc3N)CC2)cc1` reads -12.2% (inactive); that for `COc1ccc(C(=O)Nc2sc(C)c(C)c2CN2CCOCC2)cc1`, 3.12% (inactive).
On to `O=Cc1cn(-c2ccccc2)nc1-c1ccccn1`, for which the inhibition was -1.58% (inactive).
For `NC(=O)c1cc(-c2cccnc2)nc2ccc(Br)cc12` the value was 14.2% (inactive).
For `CC1CCCCC1NC(=O)CSc1nnc(N)s1` (stereo not drawn) the value was -8.21% (inactive); for `COc1c(O)cccc1-c1nnn(CCC(=O)OCC(=O)c2ccccc2)n1`, 6.47% (inactive); for `Cc1cc(C(C)(C)C)cc(C)c1N`, 12.1% (inactive).
For `CCOc1ccc(-n2c(N)c(C(=O)NCC3CCCO3)sc2=S)cc1` (stereo not drawn) the value was 67.6% (active).
In the case of `O=C(COC(=O)Cc1ccc(Cl)cc1Cl)NCc1ccco1`, the inhibition is -17.6% (inactive).
Consider `COc1ccc(Cl)cc1-n1c(=S)sc2c(=O)n(-c3ccc(F)cc3)c(SCC(=O)O)nc21`, for which the inhibition was 86.6% (active).
For `O=C(Nc1ncccc1O)c1ccc(C(=O)c2ccccc2)cc1` the value was -5.63% (inactive); for `CN(C)CCCNC(=S)N1CCN(c2nc(-c3ccccc3)cs2)CC1`, 7.81% (inactive); for `Cc1ccc(N(C(=O)CC2NC(=O)NC2=O)C2(C(=O)NC3CCCC3)CCCCC2)cc1` (stereo not drawn), 2.93% (inactive).
For `O=C(Nc1ccc2ccccc2c1[N+](=O)[O-])c1ccccc1` the value was 33.8% (inactive); for `COc1ccc(C(=O)OC(C)C(=O)NC2CCCC2)cc1S(=O)(=O)N1CCOCC1` (stereo not drawn), -8.93% (inactive).
For `CCOC(=O)N1CCN(C(=O)c2ccc3c(=O)n(CCc4ccc(OC)c(OC)c4)c(=O)[nH]c3c2)CC1`, the inhibition was 0.32% (inactive).
Turning to `COc1ccc(-n2c(C)cc(C(=O)COC(=O)c3cc(OC)c(OC)cc3NC(=O)c3cccs3)c2C)cc1`, the inhibition is -6.02% (inactive).
For `CCOC(=O)N1CCN(Cc2nc(Cc3cccc(C(F)(F)F)c3)no2)CC1` the value was -8.4% (inactive).
Consider `Cc1ccc2c(c1)NCC(C(=O)NC1CCC(C)CC1)O2` (stereo not drawn), for which the inhibition is 18.8% (inactive).
The result for `Cc1ccc2nc(-c3cccc(Br)c3)cc(C(=O)Nn3cnnc3)c2c1` reads 59.4% (active).
The result for `COc1ccc2cc1Oc1ccc(cc1)C[C@H]1c3cc(c(OC)cc3CCN1C)Oc1c(O)c(OC)cc3c1[C@H](C2)N(C)CC3` reads 10.2% (inactive); that for `COc1ccc(S(=O)(=O)NCc2cccnc2)cc1NC(=O)c1ccc(C)cc1`, -3.1% (inactive).
For `Cc1cc(=O)n2[nH]c(-c3sccc3-n3c(C)ccc3C)cc2n1` the value was 10.7% (inactive); for `COc1ccc(OC)c(-n2cc3c(=O)n(C)c(=O)n(C)c3c2)c1`, 17.5% (inactive).
Consider `CCCCn1nc(C(=O)Nc2ccc(S(=O)(=O)Nc3ncccn3)cc2)c2ccccc2c1=O`, for which the inhibition is -8.76% (inactive).
For `CN1c2ccc(C=O)c3c(C=O)ccc(c23)N(C)C1(C)C` the value was 69.6% (active); for `C#CCOCCOCCOCCNc1nc(N2CCN(C(=O)CCCCCCCCCCNC(=O)[C@H]([C@@H](C)CC)n3cc(CCCCN=C(N)N)nn3)CC2)nc(N2CCN(C(=O)CCCCCCCCCCNC(=O)[C@H](CO)n3cc(CCCSC)nn3)CC2)n1`, 44.4% (inactive).
The result for `Cc1ccc(C=O)c([B-](F)(F)F)c1` reads -13.1% (inactive); that for `CN(C)c1ccc(-c2nnc(-c3cccnc3)o2)cc1`, 3.13% (inactive).
The result for `C/C(=C\c1ccco1)CN1CCC(N2CCC(C(=O)N3CCOCC3)CC2)CC1` reads -6.22% (inactive); that for `CCN(C(=O)CSc1nnc(-c2ccncc2)o1)c1ccccc1`, -2.03% (inactive).
Turning to `S=C(NN=Cc1ccccn1)Nc1ccccn1`, the inhibition was 64% (active).
The result for `CC1(c2ccc3ccccc3c2)NC(=O)NC1=O` (stereo not drawn) reads 18.9% (inactive); that for `O=C(Nc1cccc(S(=O)(=O)N2CCCCC2)c1)c1cncc(Br)c1`, 9.89% (inactive).
As for `O=C(CNC(=O)c1cccs1)N/N=C/c1cccc(Br)c1`, the inhibition is -3.31% (inactive).
The result for `O=C(NCCN1CCCC(O)C1)c1cc(COc2c(F)cccc2F)on1` (stereo not drawn) reads -19.2% (inactive); that for `COc1ccc(-c2nn(-c3ccccc3)cc2/C=N/Nc2ccccn2)cc1OC`, 70.3% (active).
For the compound `C#CCOCCOCCOCCNc1nc(N2CCN(C(=O)Cn3cc(CCO)nn3)CC2)nc(N2CCN(C(=O)[C@H](CCCCN)n3cc(CCCC)nn3)CC2)n1`, the inhibition is 6.73% (inactive).
The result for `CC1=C/C(=N\OS(=O)(=O)c2ccccc2)C=CC1=O` reads 116% (active).
`CCc1cccc(C)c1N1C(=O)CN(Cc2ccccc2)C1=S`: the inhibition is 8.09% (inactive).
The result for `COc1ccc(OCc2nnc3n2N=C(c2ccccc2)C(CC(=O)O)S3)cc1` (stereo not drawn) reads 88.1% (active); that for `NC(=O)C1=C[C@@H](c2ccc3c(c2)OCO3)C[C@@H](OCCCCO)O1`, 17.6% (inactive); that for `CCCCN(C(=O)c1ccc(S(=O)(=O)N2CCOCC2)cc1)C1CCS(=O)(=O)C1` (stereo not drawn), -2.48% (inactive).
With `O=C(Nc1ccc(F)cc1)c1cc2c(s1)CCCC2`, the inhibition is 75.7% (active).
For `Cc1ccc(S(=O)(=O)N2C[C@H]3C(=O)C[C@@H](c4cccc5ccccc45)N(S(=O)(=O)c4ccc(C)cc4)[C@H]3C[C@H]2c2ccc(Cl)cc2)cc1` the value was 7.92% (inactive); for `O=C(CCc1ccc(O)cc1)NN=Cc1cc(Br)ccc1O`, -4.92% (inactive).
The result for `COc1ccc(Cl)cc1C(=O)Nc1ccc(N(C)C(C)=O)cc1` reads 7.67% (inactive).
For `CN1CCN(c2ccc(NC(=O)c3cc(Cl)c4c(c3)OCCO4)cc2)CC1` the value was -0.01% (inactive); for `COc1cccc(NC(=O)NCc2ccc(F)cc2)c1`, 75.8% (active).
Take `O=C(Nc1nc(-c2ccncc2)cs1)C1COc2ccccc2O1` (stereo not drawn): the inhibition was 82.1% (active).
The result for `CCOC(=O)c1cc(-c2sc(NC(=O)c3ccccc3)nc2C)n(CCO)n1` reads 5.2% (inactive); that for `CCCCOP(=O)(c1ccc(N(C)C)cc1)C(O)c1cc(OC)ccc1OC` (stereo not drawn), 10.8% (inactive); that for `Cc1ccc(S(=O)(=O)c2cc3c(=O)n4cccc(C)c4nc3n(CCc3ccccc3)c2=N)cc1C`, -4.62% (inactive).
The result for `Cc1ccc(SC(C)C(=O)NCc2ccc(F)cc2)cc1` (stereo not drawn) reads 0.13% (inactive).
For `O=C(c1cccnc1)N1CCN(S(=O)(=O)c2cccs2)CC1` the value was -17.9% (inactive).
In the case of `O=c1c2ccccc2nnn1CSc1nc2sc3c(c2c(=O)n1CC1CCCO1)CCC3` (stereo not drawn), the inhibition is 13.2% (inactive).
For `COc1cc(C(=S)NCc2ccccc2)cc(Br)c1O` the value was 66.8% (active).
For `O=c1[nH]c2ccccc2s1` the value was 5.6% (inactive).
For `COC(=O)c1ccc(OCC(=O)NC(C)(C)C)cc1` the value was 3.26% (inactive); for `COc1ccccc1C(=O)Nc1ccccc1C(=O)Nc1ccccc1`, 8.55% (inactive); for `Nc1ccc2nc3c(=O)[nH]c(=S)[nH]c3nc2c1`, 83.3% (active).
On to `O=C(Nc1nncs1)c1cccc(S(=O)(=O)N2CCCCC2)c1`, for which the inhibition was -40.8% (inactive).
Turning to `O=C1CCC(C(=O)OCC(=O)Nc2ccc(OC(F)F)cc2)=NN1`, the inhibition is 3.76% (inactive).
